Consider 72 compounds from PubChem BioAssay AID488969 (Vanderbilt High Throughput Screening Facility, 2010).

Over roughly 110,000 compounds, “z-score” has its median near -0.1; the highest 2% begin near 2. For the sample, the highest values were picked, then their nearest neighbours and some compounds at random. Calls of active or inactive are those of the source.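 The calls were made as follows: active = z-score in the third read window above 3 or below -3; inactive = the rest.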

The assay deals with Metabotropic glutamate receptor 8 (Rattus norvegicus) (UniProt P70579). The experiment in a line: rat mGluR8 modulators via GIRK flux, primary screen, cell-based, thallium flux, HTS (AID 488969). To be noted: HEK293 rat mGluR8, GIRK (G protein-gated inwardly rectifying potassium channel) thallium flux, FluoZin2; at 10 µM; stronger effect = higher value; submaximal glutamate (EC20) added with thallium.
Sequence of Metabotropic glutamate receptor 8 (Rattus norvegicus) (P70579 whole entry, looked up): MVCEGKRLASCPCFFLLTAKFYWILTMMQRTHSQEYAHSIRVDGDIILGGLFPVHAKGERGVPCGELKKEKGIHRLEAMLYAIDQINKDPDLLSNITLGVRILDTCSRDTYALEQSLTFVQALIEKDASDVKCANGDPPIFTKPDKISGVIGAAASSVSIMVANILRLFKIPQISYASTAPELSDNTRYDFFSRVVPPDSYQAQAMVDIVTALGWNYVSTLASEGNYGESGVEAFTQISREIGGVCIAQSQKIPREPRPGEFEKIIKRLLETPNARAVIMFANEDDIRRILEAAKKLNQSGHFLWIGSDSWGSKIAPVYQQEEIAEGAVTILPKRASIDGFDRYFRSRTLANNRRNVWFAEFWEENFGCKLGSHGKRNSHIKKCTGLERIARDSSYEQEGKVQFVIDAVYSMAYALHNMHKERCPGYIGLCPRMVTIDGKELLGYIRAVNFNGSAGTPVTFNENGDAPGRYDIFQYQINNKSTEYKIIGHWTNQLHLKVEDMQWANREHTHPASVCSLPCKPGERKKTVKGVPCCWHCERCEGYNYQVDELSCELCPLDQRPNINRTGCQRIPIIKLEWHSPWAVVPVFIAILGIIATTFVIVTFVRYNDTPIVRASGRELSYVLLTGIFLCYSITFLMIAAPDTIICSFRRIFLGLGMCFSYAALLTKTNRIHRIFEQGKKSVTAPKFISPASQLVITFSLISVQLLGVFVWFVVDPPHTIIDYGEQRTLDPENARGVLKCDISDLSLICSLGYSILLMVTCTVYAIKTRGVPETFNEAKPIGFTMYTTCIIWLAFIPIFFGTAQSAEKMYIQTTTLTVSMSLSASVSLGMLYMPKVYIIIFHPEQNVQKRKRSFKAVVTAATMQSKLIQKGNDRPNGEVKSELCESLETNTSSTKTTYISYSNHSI
`COc1ccc(/C=C2\SC(=O)N=C2N)cc1OC` showed a z-score of 0.0136. In the case of `COc1ccc(S(=O)(=O)Nc2cc(Sc3ncn[nH]3)c(O)c3ccccc23)cc1`, the z-score was 0.366.

As to `CSCCC(NC(=O)c1ccccc1)C(=O)NC1CC1` (configuration not stated), the z-score was found to be 0.177. With `COC(=O)c1ccccc1NC(=S)NC(=O)c1ccccc1` the figure was 13.1 (active). Regarding `O=C(Nc1ccc2c(c1)OCO2)C1CC(c2ccc(Cl)cc2)=NO1` (configuration not stated), the z-score is -0.0412.

`COc1ccccc1C(c1nnnn1C(C)(C)C)N1CCN(Cc2ccncc2)CC1` (configuration not stated) gave a z-score of -0.332.

In turn, `O=C(NCc1ccc(F)cc1)c1cnc2n(c1=O)CCS2` displayed a z-score of 2.18. With `CCOC(=O)c1cn(-c2ccccc2CO)c2c(F)c(F)c(F)cc2c1=O` the figure was -0.237; with `C/C(CC(O)c1ccc2ccccc2n1)=N/O` (configuration not stated), 5.27 (active); with `N#C/C(=C/c1ccc(OCc2ccccc2)cc1)C(=O)NC1CCCCC1`, 0.0182. With `COc1ccc(OC)c(-c2oc3ccccc3c(=O)c2O)c1` the figure was 0.149. With `O=C(/C=C/c1ccc2c(c1)OCCCO2)c1ccc2ccccc2c1O` the figure was 0.573; with `Cc1cc(Br)ccc1NC(=S)Nc1cccc([N+](=O)[O-])c1`, 0.848. Compound `CCOC(=O)NC(NC(=O)OCC)C(=O)c1ccccc1` displayed a z-score of -0.227. The same measure for `CN(CC(=O)Nc1ccc(F)c(F)c1F)C(=O)/C=C/c1ccc(Cl)cc1`: -0.265; for `O=C(CS(=O)(=O)c1ccc2ccccc2c1)Nc1ccccc1Cl`: -0.351; for `Cc1ccc(Cl)cc1NC1=NC(=S)N(C(C)C)C12CCCCC2`: 0.728. The same measure for `CC/C(=N\NC(=S)Nc1ccc(OC)cc1)c1ccc(OC(F)F)cc1`: 7.5 (active); for `CCOC(=O)c1sc(NC(=O)c2ccco2)nc1-c1ccccc1`: 0.0322; for `CCCCNC(=S)NNC(=O)c1csc(C(C)C)c1`: 0.133. The same measure for `COc1cc(CNCC(C)C)cc(Br)c1OCC(=O)Nc1ccccc1`: 2.21. Regarding `CS(=O)(=O)N1CCC(C(=O)NCc2ccco2)CC1`, the z-score is 0.432. The same measure for `CCOC(=O)c1[nH]c(C)c(C(=O)N(C)Cc2ccccc2)c1C`: 0.89; for `CCSc1nc2[nH]ncc2c(=O)[nH]1`: -0.145. The same measure for `Cc1ccc(NC(=S)N/N=C/c2c(Cl)cccc2Cl)c(C)c1`: 9.31 (active).

`CN=C1SC(CC(=O)Nc2sc(C)c(C)c2C(=O)OC)C(=O)N1C` (configuration not stated) displayed a z-score of -0.51.

Consider `O=C(CSc1nc2ccccc2n1CCc1ccccc1)N1CCOCC1`, for which the z-score was found to be 2.47.

`Cc1ccc(Nc2nc(N)c([N+](=O)[O-])c(NCc3ccco3)n2)cc1`: the z-score turned out to be -0.288.

Take `COc1ccccc1C(=O)COC(=O)c1ccccc1OCC(=O)Nc1ccc(SC(F)F)cc1`: the z-score was 1.1.

As for `OCCCc1nc2n(n1)C(c1cccs1)C=C(c1ccc(Br)cc1)N2` (configuration not stated), the z-score is 5.08 (active). With `O=S(=O)(Nc1ccc2c(c1)OCCO2)c1ccc(F)cc1`, the z-score came to -0.102. With `Cc1ccc(C(=O)NC(=S)Nc2ccc(NC(=O)c3cccc(Cl)c3)cc2)cc1` the figure was -0.278. Take `Cc1ccc(OCC(=O)NC(=S)Nc2cccc(NC(=O)c3ccc(Cl)cc3Cl)c2)cc1`: the z-score turned out to be 0.148. The same measure for `CCOc1ccc(OCC(=O)Nc2ccc(OC)cc2)cc1`: -0.476. As for `COCCNC(=O)c1ccc(C(=O)C(=O)c2ccccc2)cc1`, the z-score was -0.189.

The compound `CCOc1cc2[nH]c(=S)n(CCN3CCCCC3C)c(=O)c2cc1OCC` (configuration not stated) registered a z-score of 0.258. With `Cc1ccc(NC(=O)c2cc(S(=O)(=O)c3ccccc3)ccc2Cl)cc1` the figure was -0.0678; with `O=C(NC(=S)N1CCN(Cc2ccc3c(c2)OCO3)CC1)c1ccc(Cl)cc1`, 15.2 (active).

For the compound `Cc1ccc(-c2cnc(NC(=O)CCC(=O)N(C)Cc3ccccc3)n2C)cc1`, the z-score was -0.765. With `O=C(Cn1cncc1-c1ccc([N+](=O)[O-])cc1)Nc1cccc2ccccc12` the figure was -0.199; with `Cc1ccnc2nc(C(=O)Nc3ccc(N4CCOCC4)cc3)nn12`, 0.0976. With `CCC(=O)Nc1nc2ccc3nc(C)sc3c2s1` the figure was 3.6 (active). With `COCCCNC(=O)c1ccc(N2CCCC2)c(NS(=O)(=O)c2ccc(C)cc2)c1` the figure was 0.547. Compound `Cn1c(CNc2ccc(Cl)cc2)nnc1SCCN1CCCCC1` registered a z-score of 0.273. With `Cc1ccc(C2C(C#N)=C(N)Oc3n[nH]c(-c4ccccc4)c32)o1` (configuration not stated) the figure was -0.499; with `O=C(NC1CCc2ccccc21)C1CCN(S(=O)(=O)c2ccc(-n3cnnn3)cc2)CC1` (configuration not stated), 0.204. With `CC(C)(C)C1CCC(OCC(O)CN2CCN(Cc3ccccc3)CC2)CC1` (configuration not stated) the figure was -0.106; with `Cc1ccc(-c2nnc3n2CCCCC3)cc1`, 0.0634; with `O=C(O)C1C2C=CC(C2)C1C(=O)NC1CCN(Cc2ccccc2)CC1` (configuration not stated), 0.581. With `CCCN1CCN(CCCNC(=O)c2cc3c(=O)n(C)c4ccccc4c3n2C)CC1`, the z-score is 1.48. The same measure for `CC1CCCCN1CCCNC(=O)c1ccc2c(=O)n(CCc3ccccc3)c(=O)[nH]c2c1` (configuration not stated): 2.93; for `CCCCn1c(SCC(=O)Nc2ccccc2C(F)(F)F)nc2ccsc2c1=O`: 0.00651. Turning to `Cc1ccc(OCc2n[nH]c(=S)n2C2CCCCC2)cc1`, the z-score is -1.04. With `CCCCOc1cccc(C(=O)NC(=S)Nc2cccc(C(F)(F)F)c2)c1` the figure was 1.84; with `CC1CCN(C(=S)Nc2ccc(SC(F)F)cc2)CC1`, 0.000321; with `Cc1ccc(C(=O)NNc2nc3ccccc3nc2C(F)(F)F)cc1`, 5.19 (active). The same measure for `CCOc1cc(-c2nc(-c3cc(OC)c(OC)c(OC)c3)no2)cc(OCC)c1OCC`: 0.87; for `C/C(=N\NC(=O)c1ccc(OC2CCCC2)cc1)c1ccc(C)s1`: 1.05; for `O=C(O)Cc1csc(Nc2cccc(Cl)c2)n1`: 0.819. `CCN(c1ccccc1)S(=O)(=O)c1ccc(C(=O)Oc2ccc(C(C)=O)cc2)cc1` had a z-score of -0.819. The same measure for `Cc1nnc(N/N=C/c2cc([N+](=O)[O-])c(N3CCC(C)CC3)cc2N2CCC(C)CC2)n1N`: 2.68; for `O=C(C1CCC(=O)N1Cc1ccccc1Cl)N1CCN(c2cccc(Cl)c2)CC1` (configuration not stated): -0.174.

As to `Cc1ccc(C(=O)NC(=S)Nc2ccccc2N2CCCC2)cc1[N+](=O)[O-]`, the z-score is 0.134. `N#Cc1ccccc1NC(=O)c1ccccc1OCC(=O)Nc1ccc2c(c1)oc1ccccc12` came in with a z-score of -0.362. The same measure for `S=C(NN=C1C2CC3CC(C2)CC1C3)Nc1ccccc1`: 11.7 (active); for `CCn1c(N2CCN(C(=S)NCC(C)C)CC2)nc2ccccc21`: -0.148; for `Cc1ccc(S(=O)(=O)N2CCOCC2)c2nsnc12`: -0.358. The same measure for `O=C1/C(=C/c2cccnc2)Oc2cc(OS(=O)(=O)c3ccc(Cl)cc3)ccc21`: 0.0689. The same measure for `Cc1ccccc1OCC(=O)NC1=NCCS1`: 0.0476; for `O=C(CCC(=O)Nc1ccccc1Cl)N/N=C/c1ccccc1`: -0.0425; for `O=C(Nc1ccc2c(c1)OCCO2)C1CCCN(S(=O)(=O)c2cccc3nsnc23)C1` (configuration not stated): 0.545. On to `C/C=C(\C)c1nnc(NC(=O)c2ccco2)s1`, for which the z-score came out at -0.358.
